The whole screen tested about 2,800 compounds, of which fewer than 10 were called active. Inconclusive results (about 7%) are left out. Calls follow the shape of the dose curve; as a rule, active = well fitted inhibition curve with a large enough effect; inconclusive = small, poorly fitted or top-dose-only effect; inactive = no such curve, though single readings can be large or run the other way. Only a sample is shown.
What follows are compounds tested against Metallo-beta-lactamase type 2 (Klebsiella pneumoniae) (UniProt C7C422) (assay: qHTS to identify inhibitors of the New Delhi Metallo-beta-lactamase (NDM): Nitrocefin screen against the machine-based learning selections.). Conditions: NDM-1 enzyme, nitrocefin hydrolysis, absorbance 485 nm; series mostly up to 38.4 µM; activity, negative = inhibition: at the top concentration.
Text: Assay Submitter (PI): James Inglese Ph.D., Patricia Dranchak Ph.D., Mahesh Aitha Ph.D. Assay Development and Screening Technology Laboratory (ADST) National Center for Advancing Translational Sciences (NCATS), Rockville, MD National Institute of Health (NIH), Bethesda, Maryland The metallo-beta-lactamases (MBL) are a main antibiotic resistance mechanism evolved by bacteria. There is an urgent clinical need for MBL inhibitors to mitigate this growing threat. To support a machine-based learning study, qHTS has been used to experimentally test inhibitors identified by prediction tools.
PROTOCOL TABLE (as described by Inglese et al., 2007) SEQUENCE No. (e.g., 1, 2, 3, etc.); […] (e.g., enzyme, Incubation, Reagent, etc.); VALUE; DESCRIPTION Primary Screen 1; NDM-1; 4 uL of 3 nM enzyme [2 nM final] in 50 mM HEPES (pH 7.0), 1 uM […], 0.01% Tween20; Use BioRaptr to dispense into two sets of Aurora black, clear bottom high base 1536-well plates 2; Compounds; 23 nL; Use Pin Tool (Wako) to transfer DMSO control and library compounds in DMSO 3; Incubate; >30 min 4a; Reagent; 2 uL of 50 uM nitrocefin [16.7 uM final] to one set of assay plates 4b; Reagent; 2 uL of 150 uM meropenem [50 uM final] to second set of assay plates 5a; Incubate; 15 min 5b; Incubate; 30 min 6a; Detector; Absorbance at 485 nm (bandwidth = 5 nm, 25 flashes/well) on Tecan Infinity 6b; Detector; Absorbance at 300 nm (bandwidth = 5 nm, 25 flashes/well) on Tecan Infinity NOTES (numbers refer to sequence above) 1; Column 1 of each plate received assay buffer without enzyme and columns 2-48 received enzyme for a final assay concentration of 2 nM. 2; Control plate contained DMSO in columns 1, 2, 3, and 4. 3; Compound interaction with enzyme. 4; Nitrocefin and meropenem substrates were prepared in the same assay buffer as step 1 for a final assay concentration of 16.7 uM and 50 uM, respectively, and added to all wells across respective sets of assay plates. 5; Default reader settings were applied for absorbance read at 485 nm (nitrocefin) or 300 nm (meropenem), bandwidth = 5 nm, 25 flashes/well. References: Inglese J, Shamu CE, Guy RK. 2007. Reporting data from high-throughput screening of small-molecule libraries. Nat Chem Biol. doi:10.1038/nchembio0807-438 Yasgar A, Shinn P, Jadhav A, Auld D, Michael S, Zheng W, Austin CP, Inglese J, Simeonov A. 2008. Compound Management for Quantitative High-Throughput Screening. J Lab Autom 13:79 - 89. doi:10.1016/j.jala.2007.12.004
Also: % of control where 0% means no effect.

Chain of Metallo-beta-lactamase type 2 (Klebsiella pneumoniae) (C7C422 whole entry, looked up): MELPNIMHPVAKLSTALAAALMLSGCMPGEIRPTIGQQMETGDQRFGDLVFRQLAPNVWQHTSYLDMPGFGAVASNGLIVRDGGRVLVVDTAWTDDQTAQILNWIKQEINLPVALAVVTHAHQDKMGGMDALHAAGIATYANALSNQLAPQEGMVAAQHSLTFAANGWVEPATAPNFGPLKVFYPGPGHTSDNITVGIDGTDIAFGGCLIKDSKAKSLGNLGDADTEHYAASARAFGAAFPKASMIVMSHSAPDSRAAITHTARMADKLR

activity, negative = inhibition, inactive:
COc1ccccc1CCC(=O)NCc1nnc2ccc(-c3ccc(C)cc3)nn12 0.342%
O=C(NCc1ccc2c(c1)OCO2)C1CCN(c2cn[nH]c(=O)c2)C1 (stereo not drawn) -0.395%
O=C(O)CCCC(=O)N1CCN2C(=O)c3cc(-c4ccco4)ccc3NC(=O)[C@@H]2C1 -1.67% [at 57.5 µM]
O=C(c1ccc(N2CC3CC(C2)[C@H]2CCCC(=O)N2C3)nc1)N1CCN(c2cccc(Cl)c2)CC1 (stereo partly drawn) 4.67%
Cc1ccc(C2(O)CCN(C(=O)c3cnn4cc(CCO)cnc34)CC2)nc1 -0.405%
O=C(C[C@@H]1CCNC[C@@H]1Cc1cc(CC2CCCCC2)on1)NC1CC1 -5.16% [at 57.5 µM]
O=C(Nc1ccccc1)O[C@@H]1CO[C@H]2[C@@H]1OC[C@@H]2NC(=O)c1ccc(C(F)(F)F)cc1 -7.3%
Cc1cnn(Cc2cc(C(=O)N3CCCCCC3c3nnc(-c4ccccc4)o3)no2)c1 (stereo not drawn) -2.52%
COc1ccc(-c2cc(N3CCCN(C(=O)c4cnccn4)CC3)n[nH]2)cc1 5.78%
Cc1cc(C(=O)N[C@@H]2CCC[C@@H](C(=O)N3CCN(C)CC3)CC(=O)N(C)C2)no1 1.92% [at 57.5 µM]
CCC(C)NC(=O)CC1Sc2ncccc2N(C)C1=O (stereo not drawn) -4.27%
CC[C@H]1CN(C(=O)Nc2cccc(C(F)(F)F)c2)CC[C@H]1CC(=O)NC1CC1 9.41% [at 57.5 µM]
CC(C)NC(=O)C[C@@H]1C[C@H]2O[C@H](CNCc3ccccc3Cl)[C@@H](O)[C@H]2O1 -0.815% [at 57.5 µM]
COc1nc2c(cc1CNC(=O)C1CCOC1)C(=O)N(CCc1ccccn1)C2 (stereo not drawn) -6.59%
Cc1ccc(CN2CC[C@@H]3[C@H]2C(=O)NC[C@H](CCC(=O)N2CC[C@@H](O)C2)N3C)cc1 -10.8% [at 57.5 µM]
O=C(O)C[C@@H]1CCN(C(=O)c2ccco2)C[C@@H]1CCN1CCOCC1 -16.5% [at 57.5 µM]
CN1C[C@H](C(=O)NCc2ccccc2)C[C@H]1c1cccc(C(F)(F)F)c1 7.22% [at 57.5 µM]
CC(C)C[C@@H]1N[C@H](C(=O)NCCOc2ccccc2)Cc2c[nH]c3cccc1c23 -8.13% [at 57.5 µM]
CN(C)C1CCN(c2nc(-c3ccncc3)nc3c2CNC3)C1 (stereo not drawn) -18.4%
Cc1oc(C(O)c2cccc(O)c2)nc1C(=O)Nc1ccc2[nH]c(=O)oc2c1 (stereo not drawn) 364% [at 57.5 µM]
O=C(c1cc(-c2ccc(O)cc2)n[nH]1)N1CCCC(CCc2ccc(F)cc2)C1 (stereo not drawn) -4.71%
COc1ccc(CC2(CO)CCN(c3nccc(N)n3)CC2)cc1 -0.629%
Cc1ccc2c(C)c(C(=O)N3CC(OCc4ccccc4F)C3)oc2c1 3.3%
COCCNC(=O)c1ccc2c(c1)N(C)C(CC(=O)Nc1ccc(N)nc1)CO2 (stereo not drawn) 0.471%
CCCc1cc(C(=O)N[C@@H]2COCC[C@H]2Oc2ccc(C(=O)O)cc2)n[nH]1 -3.33%
Cc1cccc(C(=O)N2CC[C@@H](NC(=O)c3cnccn3)[C@H](O)C2)n1 -0.486%
O=[S+]([O-])(c1cccnc1)N1CCNc2cnc(Nc3ccc(-n4ccnc4)cc3)nc2C1 -18.7%
O=C(Cn1ccn2nc3c(c2c1=O)CCCC3)NCc1ccc2c(c1)OCO2 -5.33%
COc1ccccc1-n1cc(C(=O)NC[C@@H]2C[C@H](F)CN2)cn1 27.4%
c1csc(CN2Cc3[nH]cnc3C[C@H]2c2nc(-c3ccc4c(c3)OCO4)no2)c1 -5.85% [at 57.5 µM]
O=C(Nc1ccccc1)O[C@@H]1CO[C@H]2[C@@H]1OC[C@@H]2NS(=O)(=O)c1cccc2cccnc12 4.41%
OCc1cccc(-c2ccc3ncc(Nc4cccc(F)c4)n3n2)c1 3.24% [at 57.5 µM]
O=C(c1ccc2ncccc2c1)N1CCC2(CC1)Nc1ccccc1NC2=O -0.464%
COc1ccc(CC(=O)N2CC(CO)C3(CCNCC3)C2)cc1 (stereo not drawn) -12.8%
Cc1ccc(CN2CC[C@@H](CO)N(C)c3cccnc3C2)s1 -5.46% [at 57.5 µM]
CS(=O)(=O)N1CCC(C2CCN(C(=O)Cc3cccc(F)c3)C2)CC1 (stereo not drawn) 1.68%
O=C(NCc1nc(-c2ccncc2)n[nH]1)[C@H]1CCC[C@H](O)C1 -10.4%
N[C@@H]1CCN(Cc2ccccc2OCc2ccc(Cl)cc2)C[C@H]1O 12.1%
COCCOc1ncccc1-c1noc([C@@H]2CCCN2CC(C)(C)C)n1 0.0168% [at 57.5 µM]
CC1=C[C@@H](CNC(=O)c2ccc(F)cc2)[C@H](C(C)C)C[C@H]1CC(=O)N1CCN(C)CC1 8.05% [at 57.5 µM]
O=C1Cc2c(-c3cccc(O)c3)n[nH]c2CN1CC1CC1 -0.331% [at 76.7 µM]
C[C@@H]1CN(C(=O)Cn2ccc(=O)[nH]c2=O)C[C@@]1(O)C1CCC1 3.92%
COc1cccc(NC(=O)O[C@@H]2CC[C@]3(C)C(CC[C@@H](O)[C@H]3CC(=O)N3CCCC3)[C@]2(C)CO)c1 (stereo partly drawn) 1.26%
CCc1noc([C@@H]2CC(F)(F)CN2C(=O)c2ccoc2C)n1 -11%
CC(C)=CC(=O)N1CC[C@H](NC(=O)Nc2ccc(F)cc2F)[C@H]1C(=O)N[C@@H](Cc1cccs1)C(N)=O -2.77%
NCCc1cccc(CN2CCCC(COc3ccccc3F)C2)c1 (stereo not drawn) -4.55%
c1ccc(-c2nnc3ccc(NC4CCC4)nn23)nc1 2.76% [at 76.7 µM]
CC(C)(O)C#Cc1ccc(C(=O)N2CCC(O)(c3ccccn3)CC2)cc1 -4.87%

Source: PubChem BioAssay AID1794844 (National Center for Advancing Translational Sciences (NCATS), 2023)
